Compound activity deposited in PubChem BioAssay by Broad Institute.
Shn3 3UTR inh – Schnurri-3 reporter inhibition in Clone20 osteoblasts; Clone20 osteoblast Shn3 3'UTR firefly luciferase, 24 h; hit rate 0.52% among 360,000; inhibition, % at 12.5 µM;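 active = mean inhibition of at least 75% with every replicate also reaching 75%; inconclusive = mean inhibition at least 75% but some replicate below; inactive = mean inhibition below 75%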;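 also: 0% = median of neutral control wells and 100% = pilot-screen positive control compound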
TRPM1 prom inh – reduces MITF-dependent TRPM1 promoter luciferase signal. SK-MEL-5 TRPM1 promoter luciferase, 24 h. inhibition, % at 12.5 µM. hit rate 0.83% among 330,000;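 active = mean inhibition across replicates of 60% or more, whatever share of single replicates reaches that level; inconclusive = some that reach 60%, reason not given; inactive = mean inhibition across replicates below 60%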
aSyn UTR inh – 5' untranslated region of α-synuclein, MLPCN primary screen. alpha-synuclein 5'UTR reporter, inhibitor activity. inhibition, % (tested at 7.5 µM). hit rate 0.82% among 300,000. AID 1813; in the data active = inhibition above about 60%; inconclusive = no clear call, values can overlap the other calls;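 also: H4 neuroglioblastoma cells stably carrying SNCA 5'UTR luciferase fusion; 0% = DMSO wells and 100% = positive control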
LMP1 NFkB inh – reduces LMP1-driven NF-kappaB luciferase signal | LMP1-induced NF-kappaB luciferase reporter cells, luminescence | inhibition, % at 12.5 µM | hit rate 0.69% among 350,000 | AID 504558; in the data active = inhibition above about 41%; inconclusive = no clear call, values can overlap the other calls;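 also: 0% = neutral control wells and 100% = reference inhibitor control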
PAX8 inh HTS – PAX8 transcriptional activity inhibition; AID 652154; inhibition, % at 12.6 µM; RMG-I TPO-luciferase reporter, SteadyGlo, 24 h; hit rate 1.2% among 360,000;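 active = mean replicate inhibition at least 60% with every replicate also reaching 60%; inconclusive = only one of the two criteria is met; inactive = mean below 60% and not all replicates reaching 60%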;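 also: luciferase light reporting Pax8 driven TPO promoter activity; plate controls were median of neutral control wells for no effect and mitoxantrone controls for full effect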
* hit, by the source's call; u = inconclusive; x = no result shown; ! = a repeat was not active. Hits are enriched below; roughly 2.1% of the tested compounds scored in any of these assays.

SMILES	Shn3 3UTR inh	TRPM1 prom inh	aSyn UTR inh	LMP1 NFkB inh	PAX8 inh HTS
CCn1nc(/C=C/c2ccccc2)nc2c(=O)n(C)c(=O)nc1-2	98*	104*	1	72*	94*
COc1ccc(OCC(=O)Nc2ccc(Cl)cc2C(=O)c2ccccc2)cc1	3	3	8	3	x
CCC(=NC1CC1)c1c(O)n(C2CCCCC2)c(=O)[nH]c1=O	2	-3	27	-8	x
Cc1[nH]c2ccc(OC(F)(F)F)cc2c1CCNCc1cccc([N+](=O)[O-])c1	44	-13	3	1	25
CCOC(=O)C1C(OC(=O)c2ccccc2)CC2CCC1N2C (configuration not stated)	0	-1	x	73*	x
COc1cccc(OC)c1C1=NCC(=O)Nc2c1oc1ccc(Br)cc21	-3	55	u	18	76*
CN(C)c1ccc(/C=C/c2cc[n+](C)c3ccccc23)cc1	81	82*	x	42*!	95*
CC12CC[C@H]3[C@@H](CCC4(O)C[C@H](O)CCC34/C=N/NC(=O)c3ccc(O)cc3)C1(O)CCC2C1=CC(=O)OC1 (some centres not stated)	x	-12	15	-6	-9
O=C(Nc1cccc(OC(=O)N2CCCCC2)c1)N1CCCCC1	9	8	-16	8	x
O=C(c1ccc(CNS(=O)(=O)c2ccc(Br)cc2)cc1)N1CCC2(CC1)OCCO2	14	8	-2	-12	64*
COc1ccc(-c2ccc([C@@H]3[C@@H](CO)N4CCCCN(C(=O)Cc5ccccc5)C[C@H]34)cc2)cc1	x	x	x	x	119*
O=C(Nc1cccc(Cl)c1)N1C[C@H]2C[C@@H](C1)c1cccc(=O)n1C2	3	0	11	-1	x
CC(=O)OC1(C)CC(C)C(=O)C(C(O)CC2CC(=O)NC(=O)C2)C1 (configuration not stated)	95*	84*	x	89*	x
CC(=O)OC1CC[C@]2(C#N)[C@H]3CC[C@]4(C)[C@H](C5C=CC(=O)O5)CCC4(O)C3CCC2(O)C1 (some centres not stated)	-14	34	85*	-26	-18
CC(=NNC(=S)N1CC2CCC(CC2)C1)c1nccs1	93*	57	x	73*	-34
O=C(Cc1cccnc1)N1CCCCN2[C@H](C1)[C@H](c1ccc(C#CC3CCCC3)cc1)[C@@H]2CO	x	x	x	x	92*
COC(=O)c1nc(-c2ccc3c(n2)C(=O)C(N)=C(OC)C3=O)c(N)c(-c2ccc(OC)c(OC)c2O)c1C	46	100*	97*	-4	17
CC[n+]1c(/C=C/N(C)c2ccccc2)sc2ccc(Cl)cc21	92*	67*	-12	20	x
COC(=O)C1=C(c2cc3ccccc3o2)C[C@@H]2CC[C@H]1N2C(=O)N1CCCC1	50	10	32	12	5
CC1(CCO)C(=O)NC(=S)NC1=O	-20	4	x	1	-17
CC12CC[C@H]3[C@@H](CCC4(O)C[C@H](O)CCC34/C=N/NC(=O)c3ccccc3O)C1(O)CCC2C1=CC(=O)OC1 (some centres not stated)	-1	6	77*	-6	13
COC(/C(C)=C/C=C/C(C)=C/c1coc(C)n1)C(C)C1CC(O)C2(C)OC2C=CC(C)C2CC(CC(=O)O2)CC2OC2C(=O)O1 (configuration not stated)	12	65*	x	-3	1
O=[N+]([O-])/C=C/c1c(Cl)cccc1Cl	77	111*	x	0	4
Cc1cc(N(CCCl)CCCl)ccc1C=NNC(=O)c1cccnc1	19	10	x	74*	-2
CCOc1cccc(CNCCc2c(C)[nH]c3ccc(OC(F)(F)F)cc23)c1O	u	98*	113*	-19	9
SMILES	Shn3 3UTR inh	TRPM1 prom inh	aSyn UTR inh	LMP1 NFkB inh	PAX8 inh HTS
O=C(Cc1ccccn1)N1CCCCN2[C@@H](CO)[C@@H](c3ccc(-c4ccc(F)cc4)cc3)[C@@H]2C1	x	x	x	x	89*
C/C=C(\C)C(=O)N[C@@H](c1ccccc1)[C@@H](O)C(=O)O[C@H]1C[C@@]2(O)[C@@H](OC(=O)c3ccccc3)C3[C@](C)(C(=O)[C@H](O)C(=C1C)C2(C)C)[C@@H](O)C[C@H]1OC[C@@]31OC(C)=O (some centres not stated)	2	21	98*	18	x
COc1ccc(-c2ccc([C@H]3[C@@H](CO)N4CCCCN(C(=O)Cc5ccccc5)C[C@H]34)cc2)cc1	x	x	x	x	0
O=C(OC1CCN(CCCl)CC1)C(c1ccccc1)c1ccccc1	93*	39	x	51*	-11
CN(C)c1ccc(/C=C/C=C/c2sc3ccccc3[n+]2C)cc1	x	63*	u	21	84*
CCOc1ccc(-c2cc(C)[n+](CCc3ccc(OC)c(OC)c3)c(-c3ccc(OCC)cc3)c2)cc1	19	97*	44	10	92*
CCOc1ccc(-c2cc(C)[n+](CCO)c(-c3ccc(OCC)cc3)c2)cc1	16	63*	19	-1	92*
c1ccc2c(c1)[IH]c1ccccc1-2	91*	88*	x	24	64*
COC1C(C)OC(OC2CC(C)(O)Cc3cc4c(c(O)c32)C(=O)c2c(O)cc3c(c2C4=O)OC2OC3(C)C(O)C(N(C)C)C2O)C(OC)C1(C)OC (configuration not stated)	3	64*	x	85*	x
CCc1nc2ccc(Br)cc2c(=O)n1-c1ccccc1C(F)(F)F	-16	10	12	-1	18
C[C@@H]1C[C@@H]([C@H](O)CC2CC(=O)NC(=O)C2)C(=O)[C@@H](C)C1	92*	79*	x	79*	x
CC(=O)OC1CC(OC2C(O)CC(OC3C(O)CC(OC4CCC5(C)C(CCC6C5CCC5(C)C(C7=CC(=O)OC7)CCC65O)C4)OC3C)OC2C)OC(C)C1OC1OC(CO)C(O)C(O)C1O (configuration not stated)	1	80*	x	76*	102*
CCn1c(O)c(C(=O)CC2NCCc3ccccc32)c(=O)n(CC)c1=S (configuration not stated)	-17	-5	x	4	x
COC(=O)C1C2CC[C@@H](CC1OC(=O)c1ccccc1)N2 (some centres not stated)	-15	2	x	90*	x
O=C(CCS(=O)(=O)c1ccc(Br)cc1)N1CCC2(CC1)OCCO2	0	3	x	-13	x
CCOC(=O)Cn1cc([N+](=O)[O-])nc1[N+](=O)[O-]	-24	65*	-44	4	x
COc1ccc2nc(-c3ccc(CN4CCC(n5c(=O)[nH]c6ccccc65)CC4)cc3)c(-c3ccccc3)nc2c1	x	x	x	x	28
c1ccc2c(c1)Nc1ccccc1S2	-5	-3	12	13	x
CC[n+]1c(/C=C/C=C/c2ccc(N(C)C)cc2)sc2ccccc21	84	71*	u	39	80*
